Measured values as given in the supplement of paper PMC3334620.
Whole data set: some 33,000 sequences, median “E-score (-0.5 to 0.5)” near -0.021, cut for the highest 2% near 0.32. The entries come from a sample that favours the highest values as a whole.

target: T1, Zap1 (UniProt P47043); assay: PBM E-score (8-mer binding enrichment) (E-score (-0.5 to 0.5)); higher = stronger / more preferred TF binding; conditions: protein concentration: 200 nM; construct: GST-full length
T1 sequence: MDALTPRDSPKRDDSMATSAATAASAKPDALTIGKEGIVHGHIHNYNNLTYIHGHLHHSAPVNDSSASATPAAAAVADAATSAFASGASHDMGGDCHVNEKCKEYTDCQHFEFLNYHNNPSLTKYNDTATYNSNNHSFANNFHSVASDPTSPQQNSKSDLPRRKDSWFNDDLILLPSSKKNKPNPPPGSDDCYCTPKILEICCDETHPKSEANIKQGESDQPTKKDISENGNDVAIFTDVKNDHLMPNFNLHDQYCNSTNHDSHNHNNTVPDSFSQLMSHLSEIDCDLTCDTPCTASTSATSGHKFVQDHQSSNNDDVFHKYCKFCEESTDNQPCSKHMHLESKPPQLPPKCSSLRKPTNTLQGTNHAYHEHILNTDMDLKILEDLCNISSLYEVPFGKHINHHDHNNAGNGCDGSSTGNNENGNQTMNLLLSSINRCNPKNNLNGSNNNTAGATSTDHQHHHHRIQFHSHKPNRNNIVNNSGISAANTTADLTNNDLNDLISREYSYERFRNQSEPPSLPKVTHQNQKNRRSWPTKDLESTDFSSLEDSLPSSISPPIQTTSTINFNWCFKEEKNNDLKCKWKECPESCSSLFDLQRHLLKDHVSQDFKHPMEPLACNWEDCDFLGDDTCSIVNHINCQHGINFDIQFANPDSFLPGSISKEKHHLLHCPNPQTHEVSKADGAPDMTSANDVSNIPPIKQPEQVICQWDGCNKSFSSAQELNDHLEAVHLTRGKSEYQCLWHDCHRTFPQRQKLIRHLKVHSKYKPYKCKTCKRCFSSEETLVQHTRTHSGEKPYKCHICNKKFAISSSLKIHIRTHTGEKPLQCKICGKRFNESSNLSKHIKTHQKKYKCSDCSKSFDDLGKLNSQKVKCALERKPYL
Experimental: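 Universal 'all 10-mer' protein binding microarrays (Agilent AMADID 015681) probed with GST-tagged S. cerevisiae TFs (full-length or DBD) made by in vitro transcription/translation (PURExpress), about 100-200 nM. Bound TF was detected with fluorescent anti-GST. Each ungapped 8-mer (which stands for itself and its reverse complement) is scored by the PBM enrichment score (E-score), a modified Wilcoxon-Mann-Whitney statistic from -0.5 to +0.5, computed with the Universal PBM Analysis Suite. Scale: above 0.35 generally sequence-specific binding.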

Sequence	PBM E-score
ATGAGCAA	-0.0417
AGCACTAC	-0.0779
AGTTAAGA	0.00562
TACGAATA	0.197
ACCGCAAC	0.341
GGGTACAA	0.345
GGGTAACA	0.334
ACGATATC	0.0333
AGGTCTGA	-0.0295
CGCAACCG	0.281
AGTGACCC	0.347
ACTTTAGA	0.0114
AGTTATTA	0.106
ATATATAA	0.249
GAGAGCTA	-0.305
ACTGGGAG	-0.25
GTGTAACA	0.0444
AAGGTCCT	0.123
CTACCTGA	0.00976
AACCGCGT	0.227
CATCAATA	0.0615
ACCAGGGG	-0.0398
AACCCCAA	0.377
CTATAACC	0.446
CTAGGGAC	-0.0705

Sequence	PBM E-score
AGTTACAC	0.0701
AGGACCCT	0.226
CCAATGCA	-0.0366
AAAGCAGG	-0.075
CCACAAGC	0.0428
CGGGCTCA	-0.323
ATGTCACG	-0.195
GAACCTAA	0.194
CGGGTTGA	0.24
AATCTCGC	-0.0495
AACCCGGG	0.324
CCTTAAGA	0.155
AGGGGCAG	-0.186
CTGCGCAG	-0.325
GAAGGGTA	0.421
AGGGTAAT	0.38
AAACCCAT	0.253
CTAATGGC	0.134
GGTAGCAA	0.0702
ACCTTATA	0.339
CCACCCAC	0.263
GCGGTTAA	0.356
GGTTACTA	0.447
GGGGGTTA	0.0334
AATCAGTA	-0.0224

Sequence	PBM E-score
AAGCAATG	0.0748
GCATGACC	0.234
AGTTACCA	0.263
TAAAGGAA	0.00829
CGTGGTAA	0.0908
AGGTCGTA	0.189
ACAGGGTC	0.315
ATTTGCGA	0.0692
AACCATAA	0.41
CACCCCTG	-0.0914
CGGTCTAC	-0.149
AAGGTACG	0.0328
ATGGTATC	0.183
CAGGGTCG	0.275
GACACACA	0.028
GGTTTTAC	0.108
ACATGCCG	-0.241
GACCTAGC	-0.0032
ACCCCTGG	0.289
GGCACGTA	-0.273
AGAGATTA	-0.0587
CTCAACCA	0.00637
CGTGGTCA	0.195
ACACTTCT	-0.0698
AGCTTGGG	-0.06

Sequence	PBM E-score
AGCCACAA	0.153
GTTACAAC	0.291
AACCACTA	0.369
CGCAAACC	0.0968
GATCAGAA	-0.106
AGAGTACT	-0.144
CGGTTATA	0.405
ACCCTCTA	0.355
ATCTTATG	-0.00019
ATGGTAAC	0.392
CTCACGAG	0.0376
CAGGTACA	0.101
CTTACCAA	0.0782
TGAGTGCA	-0.113
TCCCTTCA	-0.0499
ACCTTTAC	0.307
ACGTGAGC	-0.116
AACACAGT	-0.00444
TATGTGGA	-0.0214
CATAAACG	0.0839
CGTGGAGA	-0.239
AAGATGCA	0.0988
CCCCTTCA	-0.105
GTATGATA	0.14
ACTGGCTA	-0.0583

Sequence	PBM E-score
CGGGACAA	-0.0695
GTGGGTCA	0.211
CCCTAAGG	0.402
GAGGGTGA	0.126
AAGGTTAA	0.415
ATGAATGG	0.203
CCAACAGG	0.0645
GAGTAACA	0.135
ACGGTATG	-0.0688
GGTTTGTA	0.119
TATCTAGA	0.151
AGGGGCTG	-0.0614
CGGTACCG	0.38
ACCTTTCT	0.372
AGCGTACT	-0.127
AACCCTTC	0.424
GGGGGGAA	-0.411
CAGTACCG	0.104
AGTACTCA	-0.0985
GACCCTGA	0.304
CCGAGAAA	0.187
AACGGTCA	0.324
CCCCCTCG	-0.135
GGTAACCA	0.461
ATTAACCA	0.246

Sequence	PBM E-score
ACAACCCG	0.398
AGAGCAAG	-0.196
CCGGGTAC	0.348
ACAAACCC	0.0973
AGGGGTAA	0.272
AAACCCGA	0.264
AAAGGGGA	-0.127
CAATTCCG	-0.00437
CCCAAAGG	0.23
CGGGGTTA	0.474
ATAGGGTC	0.272
CTACCCTC	0.35
ATCTAGGA	-0.0827
GCGTCGCC	-0.162
GTCCCTTA	0.0953
AGTTGGTC	0.0383
TCCACGAA	0.111
CAGCTAAA	0.0244
CAAGTGTC	-0.0245
GCCACAAC	0.212
CACCCTGC	0.331
ACTGAATA	-0.0283
ACCCCATG	0.255
TAGTTGCA	0.116
ACCTTGGG	0.327

Sequence	PBM E-score
ATTTAACA	-0.0688
GTTATAAC	0.401
CGGTGACA	0.193
CCCTTAAC	0.0959
ACCTTTTG	0.364
AGGTTAGC	0.23
ATACACGC	-0.091
ACATAACT	0.149
ACCCTAAG	0.457
GGTCACGA	0.391
CTTGGTTA	0.334
AAATACCC	0.328
CCAGTTTA	0.073
CCCTTCAG	0.122
ATGAGGTA	0.324
CAACTAAC	0.21
ACCCAAAG	0.271
ACCAGCAA	0.26
GGCACAGA	-0.267
ATGGTTCC	0.21
AAGGGTCG	0.36
GGAGGTGA	0.13
